# Source: PubChem BioAssay (NCATS)
# Values joined by “and” are separate entries in the source; they are usually repeats but may differ in a detail not shown here. Equal values may be shown once. Values without a mark were called inactive. Results filed as inconclusive are left out. Where a call stands in place of a potency, no number is given. Active and inactive are the calls of the source. Calls come from the whole dose curve; as a rule, active = well fitted curve in the direction sought with a large enough effect; inconclusive = small, poorly fitted or top-dose-only effect, or another doubt; inactive = no such curve, though single readings can be large; an effect the other way counts as inactive or inconclusive.
# Experiments:
# [1] = molecular target: Cytochrome P450 2C9 (Homo sapiens) (UniProt P11712); test: qHTS Assay for Inhibitors and Substrates of Cytochrome P450 2C9 (AID 883); details: recombinant CYP2C9, luciferin-H luminescence, 60 min; series mostly up to 11.4 µM; note: nearly all actives have a fitted effect of over 60% in size; note: potency is the fitted concentration of half-maximal effect
# Method in brief: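 Human CYP2C9 (10nM) hydroxylated Luciferin-H (100uM, at its KM) to luciferin in 25mM KPO4. Compound was preincubated 10 min at 37C, then NADPH regeneration started a 60 min reaction at 37C. Luminescence was read after detection reagent, normalized to 57uM sulphaphenazole.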
# [2] = molecular target: Cytochrome P450 3A4 (Homo sapiens) (UniProt P08684); test: qHTS Assay for Activators of Cytochrome P450 3A4 (AID 885); details: recombinant CYP3A4, Luciferin-PPXE luminescence, 60 min; series mostly up to 57.1 µM; note: nearly all actives have a fitted effect of over 65% in size
# Method in brief: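 Using 20nM recombinant human CYP3A4 in potassium phosphate (200mM), substrate Luciferin-PPXE at 25uM, luminescent luciferin detection followed a 60-min RT NADPH reaction; data scaled to 57 uM ketoconazole.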
# [3] = molecular target: Cytochrome P450 2D6 (Homo sapiens) (UniProt P10635); test: qHTS Assay for Inhibitors and Substrates of Cytochrome P450 2D6 (AID 891); details: recombinant CYP2D6, luciferin-ME EGE luminescence; series mostly up to 11.4 µM;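 note: luciferin methyl ether substrate demethylated by CYP2D6 with NADPH regeneration; nearly all actives have a fitted effect of over 60% in size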
# Method in brief: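 Luminescent read-out of luciferin formed by 5 nM human CYP2D6 demethylating 30 uM Luciferin-ME EGE (Km level) over 60 min at room temperature after NADPH regeneration addition. Data normalized to full inhibition by 1.43 uM quinidine.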
# [4] = molecular target: Cytochrome P450 2C19 (Homo sapiens) (UniProt P33261); test: qHTS Assay for Inhibitors and Substrates of Cytochrome P450 2C19 (AID 899); details: recombinant CYP2C19, luciferin-H EGE luminescence; series mostly up to 11.4 µM; note: nearly all actives have a fitted effect of over 60% in size; note: potency is the fitted concentration of half-maximal effect
# Method in brief: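 Human CYP2C19 (5nM) with Luciferin-H EGE at 10uM (its KM) in 50mM KPO4 was preincubated with compound for 10 min at 37C. NADPH regeneration started a 60 min 37C reaction. Luciferin was read by luminescence, normalized to 57uM ketoconazole.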
# [5] = molecular target: Cytochrome P450 3A4 (Homo sapiens) (UniProt P08684); test: qHTS Assay for Inhibitors and Substrates of Cytochrome P450 3A4 (AID 884); details: recombinant CYP3A4, Luciferin-PPXE luminescence; series mostly up to 57.1 µM; note: nearly all actives have a fitted effect of over 50% in size
# Method in brief: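 Luminescent readout of luciferin produced by CYP3A4 (20 nM) dealkylation of Luciferin-PPXE, 25 uM (its KM). NADPH-driven reaction ran 60 min at RT after 10 min compound preincubation; data scaled to 57 uM ketoconazole as 100% inhibition.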
# Sequence of Cytochrome P450 2D6 (Homo sapiens) (P10635 whole entry, looked up): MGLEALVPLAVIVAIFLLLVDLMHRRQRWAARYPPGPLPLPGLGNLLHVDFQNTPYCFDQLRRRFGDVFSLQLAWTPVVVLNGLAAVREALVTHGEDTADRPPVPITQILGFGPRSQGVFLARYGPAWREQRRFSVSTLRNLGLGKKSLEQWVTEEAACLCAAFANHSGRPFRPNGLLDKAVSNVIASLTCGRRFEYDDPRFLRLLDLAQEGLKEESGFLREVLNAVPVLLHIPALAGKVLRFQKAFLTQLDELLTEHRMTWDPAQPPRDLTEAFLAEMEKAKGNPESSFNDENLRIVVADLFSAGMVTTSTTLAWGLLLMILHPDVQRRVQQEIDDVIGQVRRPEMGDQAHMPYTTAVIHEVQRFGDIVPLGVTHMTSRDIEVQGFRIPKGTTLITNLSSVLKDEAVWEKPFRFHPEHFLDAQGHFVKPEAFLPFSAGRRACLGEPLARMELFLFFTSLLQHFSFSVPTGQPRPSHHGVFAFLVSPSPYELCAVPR
# Sequence of Cytochrome P450 2C19 (Homo sapiens) (P33261 whole entry, looked up): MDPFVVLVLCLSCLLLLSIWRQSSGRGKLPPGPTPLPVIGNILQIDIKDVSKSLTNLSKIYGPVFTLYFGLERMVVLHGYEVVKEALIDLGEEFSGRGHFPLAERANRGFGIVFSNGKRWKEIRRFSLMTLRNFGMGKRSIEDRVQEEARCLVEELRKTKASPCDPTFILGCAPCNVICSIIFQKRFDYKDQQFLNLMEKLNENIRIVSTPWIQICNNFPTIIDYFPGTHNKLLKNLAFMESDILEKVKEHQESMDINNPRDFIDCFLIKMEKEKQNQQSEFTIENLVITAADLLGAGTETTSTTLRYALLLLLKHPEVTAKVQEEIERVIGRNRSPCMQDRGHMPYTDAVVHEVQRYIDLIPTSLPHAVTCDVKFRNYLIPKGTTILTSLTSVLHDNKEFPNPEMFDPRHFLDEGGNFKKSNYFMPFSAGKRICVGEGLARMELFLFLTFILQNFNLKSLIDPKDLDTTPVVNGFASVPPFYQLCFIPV
# Sequence of Cytochrome P450 2C9 (Homo sapiens) (P11712 whole entry, looked up): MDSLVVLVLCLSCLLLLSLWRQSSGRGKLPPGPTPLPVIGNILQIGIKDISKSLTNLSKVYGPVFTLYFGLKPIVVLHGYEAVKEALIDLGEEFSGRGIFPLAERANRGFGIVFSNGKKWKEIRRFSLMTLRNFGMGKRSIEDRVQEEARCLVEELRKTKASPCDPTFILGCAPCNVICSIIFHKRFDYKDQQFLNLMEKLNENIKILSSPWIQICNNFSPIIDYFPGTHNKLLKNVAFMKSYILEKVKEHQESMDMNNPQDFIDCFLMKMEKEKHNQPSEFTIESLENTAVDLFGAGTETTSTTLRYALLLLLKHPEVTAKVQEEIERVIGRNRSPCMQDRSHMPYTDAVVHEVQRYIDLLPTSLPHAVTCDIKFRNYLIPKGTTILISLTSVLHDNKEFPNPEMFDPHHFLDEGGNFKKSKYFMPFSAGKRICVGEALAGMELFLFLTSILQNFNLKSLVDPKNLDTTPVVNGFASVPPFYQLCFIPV
# Sequence of Cytochrome P450 3A4 (Homo sapiens) (P08684 whole entry, looked up): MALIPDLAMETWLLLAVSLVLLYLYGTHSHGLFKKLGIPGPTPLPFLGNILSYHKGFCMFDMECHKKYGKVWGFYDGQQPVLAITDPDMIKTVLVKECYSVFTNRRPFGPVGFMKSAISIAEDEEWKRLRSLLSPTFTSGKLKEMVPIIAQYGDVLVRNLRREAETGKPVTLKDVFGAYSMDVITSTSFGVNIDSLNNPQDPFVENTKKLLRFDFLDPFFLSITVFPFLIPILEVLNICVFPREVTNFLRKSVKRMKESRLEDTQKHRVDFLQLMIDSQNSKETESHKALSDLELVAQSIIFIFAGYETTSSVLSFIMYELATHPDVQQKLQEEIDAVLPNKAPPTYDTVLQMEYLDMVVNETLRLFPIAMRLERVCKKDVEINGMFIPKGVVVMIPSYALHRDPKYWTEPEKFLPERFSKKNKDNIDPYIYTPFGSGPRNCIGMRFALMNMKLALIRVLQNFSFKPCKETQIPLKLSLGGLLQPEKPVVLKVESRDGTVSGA
Structure (SMILES),Potency [1],"activity change, positive = activation [2]",Potency [3],Potency [4],Potency [5]
CC1CCC2C(=O)OC(Cc3ccccc3)CN2C1c1ccc(Br)cc1 (stereo not given),inactive,-52.5% [at 11.4 µM] and -47.1% [at 11.4 µM],inactive,316 nM (active) and 3.16 µM (active),
CCCCCCC1=Cc2cc(OC)c(OC)cc2C(CC(=O)/C=C/OC)O1 (stereo not given),inactive,-40.4% [at 11.4 µM],inactive,inactive,
CC(=O)OCC1OC(C#CCC2CCCCC2)C=CC1OC(C)=O (stereo not given),inactive,-56.3% [at 11.4 µM],inactive,inactive,
C(#CC1C=CC2OC(c3ccccc3)OCC2O1)c1ccccc1 (stereo not given),inactive,-40.5% [at 11.4 µM],inactive,inactive,
COC(=O)C1=C(C)N(Cc2ccccc2)C2=C(C(C)=O)C[C@@](O)(C(=O)OC)C(=O)N2C1c1ccccc1 (stereo not given in full),inactive,-45.3% [at 11.4 µM] and -48.2% [at 11.4 µM],inactive,inactive,
CCCCCCCC#Cc1ccccc1/C=N/S(=O)C(C)(C)C (stereo not given),inactive,-47.5% [at 11.4 µM],inactive,inactive,
CCCCC#CC1C=CC(Oc2cc(OC)c(OC)c(OC)c2)C(CO)O1 (stereo not given),inactive,-45% [at 11.4 µM],inactive,inactive,
CC(C)=CCC/C(C)=C/C=C/C1=CC2(C)CC1(C)C(/C=C(\C)CCC=C(C)C)CC2=O (stereo not given),inactive,-35% [at 11.4 µM],inactive,inactive,
CC1Cc2c(COc3ccccc3)nc3c(c2CO1)CN(CCOc1ccccc1)CC3 (stereo not given),inactive,-42% [at 11.4 µM],inactive,inactive,
C=C(C)C(O)/C=C/C=C/c1ccccc1 (stereo not given),inactive,-32.8% [at 11.4 µM],inactive,inactive,
CCCCCCC#CC1C=CC(Oc2ccc(C=O)cc2)C(CO)O1 (stereo not given),inactive,-35.2% [at 11.4 µM],inactive,3.98 µM (active),
COc1cccc(C2C(C)CCC3C(=O)N(C)C(C(C)C)C(=O)N32)c1 (stereo not given),inactive,-59.1% [at 11.4 µM],inactive,inactive,
COC(=O)C(C(=O)OC)C1O[C@@]23COCCC2(C)C3c2ccccc21 (stereo not given in full),inactive,-34.9% [at 11.4 µM],inactive,inactive,
COc1ccc(OC2C=CC(c3ccccc3)OC2CO)c(C(C)=O)c1 (stereo not given),inactive,-57.7% [at 11.4 µM],inactive,inactive,
COC1(C#CC2C=CC(OC(C)=O)C(COC(C)=O)O2)CCCCC1 (stereo not given),inactive,-43% [at 11.4 µM],inactive,inactive,
COC(=O)NC(/C=C/c1ccccc1)[C@]1(C(C)=O)CCCC1=O (stereo not given in full),inactive,-41.6% [at 11.4 µM],inactive,inactive,
COC(=O)NC(c1cccc(C)c1)C(C(C)=O)C(=O)OC (stereo not given),inactive,-34.6% [at 11.4 µM],inactive,inactive,
COC(=O)C1=C(C)N(Cc2ccccc2)[C@]23O[C@](C(=O)OC)(C(=O)N2C1c1ccccc1)C(C(=O)OC)=C3C(=O)OC (stereo not given in full),inactive,-58% [at 11.4 µM],inactive,1.58 µM (active),
CCN1C(C)=C(C(=O)OC)C(c2ccccc2)N2C(=O)[C@](O)(C(=O)OC)CC(C#N)=C12 (stereo not given in full),inactive,-38.3% [at 11.4 µM],inactive,inactive,
CCC(=O)CC(NC(=O)OC)c1ccccc1 (stereo not given),inactive,,inactive,inactive,
COc1ccc(O[C@H]2C=C[C@@H](c3ccccc3)O[C@H]2COC(=O)N2CCCCC2)cc1,2510 nM (active),,,0.501 µM (active),
CCOC(=O)OCC1OC(C#Cc2ccc(C)cc2C)C=CC1OC(=O)OCC (stereo not given),inactive,,inactive,inactive,
CCC1=C2CC[C@H]3C(=O)N(C)C(=O)[C@H]3[C@H]2[C@@]2(C)C(=O)N(CC3CC3)C(=O)N2C1=O,,,,,inactive
CNC(=O)C1(C)C=CCN1C(=O)c1ccccc1 (stereo not given),,,,,inactive
COC(=O)[C@@H]1C[C@@]2(O)[C@@H](O)[C@@H](O)[C@@H](O)C[C@H]2N1Cc1ccc(Cl)cc1,,,,,inactive
CC12C=C(/C=C/c3ccc(C(F)(F)F)cc3)C(C)(C1)C(c1ccc(C(F)(F)F)cc1)CC2=O (stereo not given),inactive,-39% [at 11.4 µM],,inactive,
